# Bioassay records deposited in PubChem by National Center for Advancing Translational Sciences (NCATS).
# Pf growth 96h: P. falciparum growth inhibition at 96 hour, primary screen for plastid delayed-death inhibitors; P. falciparum luciferase reporter growth, 96 h; Potency, µM (series often up to 28.7 µM), most hits filed as inhibitors; actives 6.9% (n = 320,000); AID 504834
#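 Delayed-death screen, second-generation endpoint: infected erythrocytes, 2% hematocrit, 0.05% parasitemia final; 96 hours at 37 C, 5% CO2; luciferase detection reagent; luminescence decrease equals reduced growth.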
# Pf growth 48h: inhibits P. falciparum growth in the first generation, 48 h; Potency, µM (series often up to 28.7 µM), usual class: inhibitors; AID 504832; actives 5.9% (n = 310,000); P. falciparum luciferase growth in erythrocytes, 48 h
#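 Compounds are pin-transferred into medium, infected erythrocytes (2% hematocrit, 0.1% parasitemia final) are added, and plates sit one parasite generation at 37 C in 5% CO2. Detection reagent is then added and luminescence measured.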
# HCMV inh: human cytomegalovirus inhibition | HFF cells, HCMV-luciferase reporter, 72 h; stronger effect = lower value | activity change, negative = inhibition, % at 57.5 µM | actives 4.5% (n = 410,000) | AID 1259415; in the data active = activity change below about -60%; inconclusive = no clear call, values can overlap the other calls; inactive = above about -39%
#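 Screen run at 2 compound doses on HFFs infected with reporter HCMV, MOI 1 PFU/cell. Luciferase activity from cell lysates at 72 h post infection gave inhibition relative to buffer-only and Salinomycin wells.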
# Shiga inhibitor: inhibitors of Shiga toxin in Vero cells | Vero cells, Shiga toxin protein synthesis inhibition reporter | inhibition, % at 38.7 µM | actives 9.2% (n = 290,000); in the data active = inhibition mostly above about 28%, no sharp cut-off; inactive = mostly below about 43%
# CHX counter: counter-screen hit for Shiga toxin inhibitors, cycloheximide; cell reporter, cycloheximide protein synthesis inhibition counterscreen; max response, %; actives 12% (n = 300,000); AID 2314; in the data active = max response mostly above about 13%, no sharp cut-off; inactive = mostly below about 14%; also: read at 38.3 µM for the half of the compounds with a filed dose
# Numbers stand for hits; n = inactive; u = inconclusive; x = no result shown; + = active, no number; [ ] = dose if it differs, or a comment. Sampled rows, rich in hits. Any-hit rate of the full collection: about 20%. Unless noted, calls follow the shape of the dose curve; as a rule, active = well fitted inhibition curve with a large enough effect; inconclusive = small, poorly fitted or top-dose-only effect, or another doubt; inactive = no such curve, though single readings can be large or run the other way.
SMILES,Pf growth 96h,Pf growth 48h,HCMV inh,Shiga inhibitor,CHX counter
CCOc1nc(-c2ccccc2)ccc1-c1noc(-c2ccco2)n1,n,u,u,n,n
COc1ccc(CN(C(=O)CNC(=O)c2ccco2)C(C(=O)NCC2CCCO2)c2ccccc2)cc1 (stereo unspecified),2.33µM,n,n,n,n
CCOC(=O)c1ccc(Oc2ccc(C(F)(F)F)cn2)cc1,n,n,n,n,29.0
COCCN(CCOC)C(=O)c1ccc(CSc2nc3ccccc3s2)cc1,n,n,u,53.3,31.5
Cc1cccc(CC(=O)NC2CCCCCC2)c1,n,n,n,n,14
CCOc1ccc(C(=O)Nc2ncn[nH]2)cc1,2.1µM,n,n,n,n
Nc1nnc(CSCc2ccccc2)s1,x,n,n,n,n
CN(C)c1ccc(/C=C/c2cc[n+](C)cc2)cc1,u,x,-100.9,n,n
Cc1cc(C)cc(NC(=S)N2CCN(CCO)CC2)c1,n,n,n,n,n
CN(C)c1ccc(NC(=O)c2sc(SCC(=O)Nc3nccs3)nc2N)cc1,n[5.75 µM],n,n,109,33
CCOC(=O)C1CCCN(C(=O)Cn2ncc3c4ccccc4n(Cc4ccc(F)cc4)c3c2=O)C1 (stereo unspecified),x,x,n,x,x
CCc1ccccc1NC(=O)c1cc2c(Cl)nc3ccccc3c2s1,x,x,n,x,x
COc1cccc(NC(=O)N(CCCN2CCOCC2)C(C)c2cc3ccccc3o2)c1 (stereo unspecified),12µM,x,n,n,n
c1ccc(-c2nnc(CN3CCC4(CC3)OCCO4)o2)cc1,u,n,n,n,n
CC(OC(=O)C1CC1)C(=O)Nc1ccc([N+](=O)[O-])cc1Cl (stereo unspecified),n,u,n,n,n
COc1ccc(C)cc1NC(=O)CCN1CCN(c2ccccc2F)CC1,u,u,n,n,n
O=[N+]([O-])c1ccc(Cl)cc1Sc1cccc2cccnc12,n,n,n,n,n
CC1CCN(C(=O)Cn2c(=O)n(Cc3ccc4c(c3)OCO4)c(=O)c3ccccc32)CC1,n,n,n,n,n
COc1ccc(-c2nc(C#N)c(NCCc3ccccc3)o2)cc1,n,n,n,64,34
O=C(N/N=C/c1ccc(Br)s1)Nc1ccccc1,n,n,n,n,46
CCCCCc1ccc(CC(=O)O)cc1,9.28µM,n,n,n,n
CN(C)c1cccc(C(=O)NNC(=O)NC2CCCCC2)c1,6.6µM,n,u,n,n
Cn1nc(C(=O)Nc2ccc3c(c2)OCCO3)cc1C(=O)O,n,n,x,n,19.5
Oc1cccc(Nc2nccc3[nH]c(-c4ccccc4)cc23)c1,x,x,n,x,x
Nn1c(SCc2ccccn2)nncc1=O,12µM,n,n,n,n
SMILES,Pf growth 96h,Pf growth 48h,HCMV inh,Shiga inhibitor,CHX counter
Nc1c(-c2cccc(Cl)c2)cnn1-c1cccc(C(F)(F)F)c1,n,n,n,58,31
COC(=O)c1sc(SC)nc1N,n,n,x,n,n
COc1ccc(-n2nnnc2SCC(=O)c2ccc3c(c2)OCCO3)c(OC)c1,n,n,n,n,n
Cc1oc(-c2ccc(Cl)cc2)nc1Cn1c(=O)cc(-c2ccccc2)c2c(C)nn(C)c21,x,x,n,x,x
CCOc1ccc(NCC(=O)N/N=C/C=C/c2ccccc2)cc1,n,n,n,n,n
CN(C)C(Cc1ccccc1)C(=O)c1ccc(-c2ccccc2)cc1 (stereo unspecified),u,x,n,n,n
CCc1cc2c(=O)c(-c3nc4ccccc4[nH]3)coc2c(CN2CCCCC2C)c1O (stereo unspecified),0.738µM,1.47µM,n,n,n
Nc1[nH]c(N=NC(=O)c2ccccc2O)c2ccccc12,n,n,n,81,58
CCCCC(=O)Nc1ccc(Cl)cn1,n,n,n,n,n
CCC(=NNC(=O)c1cccc(S(=O)(=O)N2CCOCC2)c1)c1ccccc1,x,x,n,x,x
Cc1cc(C)c2c(CC(=O)N3CCN(c4cccc(Cl)c4)CC3)coc2c1,x,x,n,x,x
CCS(=O)(=O)c1cc([N+](=O)[O-])c(Sc2ccccc2NC(C)=O)s1,n,n,u,n,14
CCOC(=O)C1CCN(C2=NC(=O)/C(=C/c3ccccc3OC)S2)CC1,n,u,n,n,n
CCNC(=O)c1ccc(CSc2ccc(Cl)cc2)cc1,u,4.7µM,n,55,34
Cc1cn2c(=O)cc(COC(=O)c3ccc(NC(=O)C(C)Oc4ccccc4)cc3)nc2s1 (stereo unspecified),x,x,n,x,x
COC(=O)c1ccccc1NC(=O)c1ccc(-c2cccc(Cl)c2)o1,n,x,n,n,n
C[C@H]1CN([C@@H](C)CO)C(=O)Cc2cc(NC(=O)CCC(F)(F)F)ccc2O[C@H]1CN(C)S(=O)(=O)c1ccc(Cl)cc1,x,x,n,x,x
CC(C)(C)c1ccc(Cn2nnc3c(=O)[nH]c(C4CCCN(C(=O)c5cccs5)C4)nc32)cc1 (stereo unspecified),4.1µM,u,n,n,n
COc1ccc(C(=O)/C=C/c2ccccc2)c(O)c1,n,n,-106,54,70
Nc1nnc(SCC(=O)N2CCN(Cc3ccccc3)CC2)s1,n,x,n,n,n
CC(C)(C)c1ccc(C(=O)Nc2cccnc2)cc1,n,n,n,n,26
CC1=C(c2ccc(Cl)cc2)S(=O)(=O)N=C1N1CCN(c2cccc(C(F)(F)F)c2)CC1,x,x,-60.2,x,x
Cc1ccc(-c2nn(-c3ccccc3)cc2C(=O)Nc2ccc(C)c(S(=O)(=O)N3CCOCC3)c2)cc1,u,10.4µM,n,n,n
O=C(CSc1nnc(NC(=O)c2ccccc2)s1)NCC1CCCO1 (stereo unspecified),n,n,n,36,30
O=C(CCC(=O)c1ccccc1)NCCOc1ccccc1,n,n,n,n,n
SMILES,Pf growth 96h,Pf growth 48h,HCMV inh,Shiga inhibitor,CHX counter
CSc1ncc(C(=O)Nc2ccc(Br)cn2)c(C)n1,1.9µM,u,n,56,23
CC1CCN(CCCn2c(=S)[nH]c3c(sc4ccccc43)c2=O)CC1,n[5.75 µM],n,n,105,22
CC1=C(C(=O)Nc2ccccn2)C(c2ccc(F)cc2)n2ncnc2N1 (stereo unspecified),n,n,n,n,14.7
COc1ccc(N/C=C/C(=O)C(C)(C)C)cc1,u,n,u,93,31
COc1ccc(OC)c(NC(=O)c2ccccc2SC)c1,x,n,n,n,n
O=S1(=O)N=C(Nc2ccc(N3CCOCC3)cc2)c2ccccc21,n,n,n,n,n
OC(COC(c1ccccc1)c1ccccc1)CN1CCc2ccccc2C1 (stereo unspecified),u,u,n,n,n
Cc1cccn2c(=O)c3cc(C(=O)NCCN4CCOCC4)c(=N)n(CCN4CCOCC4)c3nc12,n,u,n,n,n
O=C(CCSc1ccccc1)Nc1nc2c(s1)COc1ccccc1-2,n,n,n,n,n
Cc1sc(N)nc1-c1ccc(Oc2ccccc2)cc1,u,n,n,n,19.3
Cc1nc(CSc2ccc(Br)cc2)cs1,n,n,n,49.2,23.4
CN(C(=O)COC(=O)c1ccc(Cl)cc1N)C1CCCCC1,n,n,n,n,21
CC(=NNC(=S)N1CCCCC1)c1cccc(C)n1,x,x,n,x,x
